This passage reports activation, Potency and activity change, negative = inhibition results from PubChem BioAssay (NCATS).

“And” between values parts separate entries of the source, which are not always exact repeats. Identical values can stand only once. Inconclusive results are not listed. A number with no mark means an inactive call. The source made the active and inactive calls. Calls come from the whole dose curve; as a rule, active = well fitted curve in the direction sought with a large enough effect; inconclusive = small, poorly fitted or top-dose-only effect, or another doubt; inactive = no such curve, though single readings can be large; an effect the other way counts as inactive or inconclusive.

In test [1] the target is Cellular tumor antigen p53 (Homo sapiens) (UniProt P04637). Kind of test: Primary qHTS for small molecule compounds that upregulate eGFP-tagged delta133p53alpha (in N-terminal) cells. (AID 2060322).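 For activation: cells pre-induced with doxycycline then dosed without doxycycline; series mostly up to about 56 µM; 0% = DMSO vehicle and 100% = reference activator.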 Note: nearly all actives have a fitted effect of over 75% in size. Note: potency is the fitted concentration of half-maximal effect. To be noted: NCI-H358 eGFP-delta133p53alpha fluorescence, 24 h; activation: stronger effect = higher value. In outline: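 NCI-H358 cells pre-induced 24 h with 10 ng/ml doxycycline for eGFP-delta133p53alpha, plated dox-free and exposed 24 h at 37C to titrated compounds. Fixed, Hoechst-stained; gated GFP peak intensity by laser scanning cytometry, normalized to DMSO (0%) and 57.5 uM 5-azacytidine (100%).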
Cellular tumor antigen p53 (Homo sapiens), sequence (P04637 whole entry, looked up): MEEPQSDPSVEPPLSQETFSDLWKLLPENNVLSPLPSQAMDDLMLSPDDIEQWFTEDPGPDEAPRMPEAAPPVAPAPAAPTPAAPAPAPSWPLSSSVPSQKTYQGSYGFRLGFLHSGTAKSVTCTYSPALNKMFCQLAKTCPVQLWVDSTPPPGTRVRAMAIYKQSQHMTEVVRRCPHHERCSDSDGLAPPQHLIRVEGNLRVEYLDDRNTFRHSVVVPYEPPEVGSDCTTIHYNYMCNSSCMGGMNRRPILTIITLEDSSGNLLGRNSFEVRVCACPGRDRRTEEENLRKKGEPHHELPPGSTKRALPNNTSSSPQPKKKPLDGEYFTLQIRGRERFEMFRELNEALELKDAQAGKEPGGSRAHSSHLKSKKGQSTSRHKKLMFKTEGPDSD
In general terms: Quantitative high-throughput screening tests each substance at several concentrations.

Test [2] concerns the target Aldehyde dehydrogenase, mitochondrial (Homo sapiens) (UniProt P05091). Kind of test: qHTS for Inhibitors of the Aldehyde Dehydrogenase Family (ALDH2) Primary screen (AID 2061308).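 Note: plate controls were vehicle for no effect and reference inhibitor for full effect; nearly all actives have a fitted effect of over 55% in size.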
The target of test [3] is Retinaldehyde dehydrogenase 3 (Homo sapiens) (UniProt P47895). Kind of test: qHTS for Inhibitors of the Aldehyde Dehydrogenase Family (ALDH1A3) Primary screen (AID 2061315).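 Note: plate controls were DMSO vehicle for no effect and reference inhibitor for full effect.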

For the compound `CC1(C)CCC[C@]2(C)C1CC=C(CO)[C@H]2CC/C(=C/CO)CO` (some centres undefined), the activation in test [1] is -15.3%. Besides, the Potency result in test [2] and in test [3] was “inactive” throughout.

For the compound `CC12CCC3C(C)(C)C(O)CCC3(C)C1Cc1c(oc(C(=O)O)cc1=O)O2` (centres undefined), in test [1], the activation is -9.92%. The Potency entry in test [2] and in test [3] was “inactive” in each case.

Consider `COc1cccc2c1CCC[C@H]2CN(C)CCc1ccc2ccoc2c1`, for which the activation in test [1] was -3.57%. The Potency entry in test [2] and in test [3] was “inactive” in each case.

On to `O=C(/C=C/c1ccc(O)cc1)N[C@@H](Cc1ccc(O)cc1)C(=O)O`, for which the activation in test [1] is 2.29%. For the same compound, the Potency entry in test [2] and in test [3] was “inactive” throughout.

In the case of `COc1ccc(CN2CCN(CCCSc3cc(C(C)(C)C)c(O)c(C(C)(C)C)c3)CC2)c(OC)c1OC`, the activation in test [1] is 16.3%. Also, the Potency result in test [2] and in test [3] was “inactive” each time.

Regarding `COC(=O)C1=COC(OC2OC(CO)C(O)C(O)C2O)C2C1C=CC2(O)CO` (centres undefined), the activation in test [1] was -3.57%. The Potency result in test [2] and in test [3] was “inactive” throughout.

Turning to `CC1(C)CCCC2(C)C=C(C(=O)O)C(O)CC12` (centres undefined), in test [1], the activation was -19.1%. Besides, the Potency result in test [2] and in test [3] was “inactive” throughout.

As to `Cc1ccc2c(c1)C=Cc1cc(C)ccc1C2c1cn(Cc2ccc(C(=O)Nc3nn[nH]n3)o2)c(=O)[nH]c1=S`, the activation in test [1] is -8.33%. Further, the Potency result in test [2] and in test [3] was “inactive” in each case.

On to `COc1cccc(Cn2ncc3c4sc(S(C)=O)cc4n(C)c3c2=O)c1` (centres undefined), for which, in test [1], the activation was 7.67%. For the same compound, the Potency entry in test [2] and in test [3] was “inactive” each time.

For the compound `CCOc1ccc(-c2ccc(Cn3c(CC(C)(C)C(=O)O)c(SC(C)(C)C)c4cc(OCc5ccc(C)cn5)ccc43)cc2)cn1`, the activation in test [1] is -1% and 3%. Also, the Potency result in test [2] and in test [3] was “inactive” in each case.

With `CCOC(=O)C1(CCOc2ccccc2)CCN(Cc2ccc(O)c(Cl)c2)CC1`, the activation in test [1] is 3.67%. The Potency result in test [2] and in test [3] was “inactive” each time.

Regarding `C=C1CC[C@@H]2[C@](C)(CC[C@H](O)[C@@]2(C)CCC=C(C)C)[C@@H]1Cc1c[nH]c2ccccc12`, the activation in test [1] was -21.4%. The Potency entry in test [2] and in test [3] was “inactive” in each case.

As for `CC(C)CC(=O)NCCn1cc(C(=O)O)c(=O)cc1C(O)c1ccccc1` (centres undefined), the activation in test [1] was -1.53%. Besides, the Potency result in test [2] and in test [3] was “inactive” each time.

With `COc1cc(NC(=O)c2cccc(-n3cc(NC(=O)Nc4cccc(C)c4)cn3)c2)cc(OC)c1OC`, the Potency in test [1] is 23.9 µM (active). Also, the Potency result in test [2] and in test [3] was “inactive” each time.

For the compound `C=C(C)[C@@H]1CC[C@]2(CO)CC[C@]3(C)[C@H](CC[C@@H]4[C@@]5(C)CC[C@H](O)C(C)(C)[C@@H]5CC[C@]43C)[C@@H]12`, the Potency in test [1] is 10.4 µM (active). For the same compound, the Potency result in test [2] and in test [3] was “inactive” each time.

In the case of `COc1cc(C2OCC3(O)C(c4ccc(O[C@@H]5O[C@H](CO)[C@@H](O)[C@H](O)[C@H]5O)c(OC)c4)OCC23O)ccc1O` (some centres undefined), the activation in test [1] is -6.11%. Further, the Potency result in test [2] and in test [3] was “inactive” each time.

For `C/C1=C\CCC2=C[C@@H](OC2=O)c2c(C)coc2C1`, the activation in test [1] is 13.4%. In addition, the Potency result in test [2] and in test [3] was “inactive” in each case.

As to `COC(=O)[C@@H](NC(=O)[C@H](CC(C)C)NC(=O)N(Cc1ccccc1)C[C@@H](O)[C@H](Cc1ccccc1)NC(=O)OC(C)(C)C)C(C)C`, in test [1], the activation was 19.7%. The activity change, negative = inhibition in test [2] is -10% [at 11.2 µM]; in test [3] it was 16.3% [at 11.2 µM].

Regarding `C=C[C@H]1[C@H](O[C@@H]2O[C@H](CO)[C@@H](O)[C@H](O)[C@H]2O)OC=C(C(=O)OC)[C@H]1C[C@@H]1c2cc(O)c(O)cc2CCN1C(C)=O`, the activation in test [1] was -6.11%. The Potency entry in test [2] and in test [3] was “inactive” in each case.

On to `COc1cc(/C=C/C(=O)O[C@H]2C[C@@H]3C(C(=O)O)=CO[C@@H](O[C@@H]4O[C@H](CO)[C@@H](O)[C@H](O)[C@H]4O)[C@@H]3[C@H]2C)ccc1O`, for which, in test [1], the activation was -2.29%. Further, the Potency entry in test [2] and in test [3] was “inactive” each time.

For `CC1(C)CC[C@]2(C(=O)O[C@@H]3O[C@H](CO)[C@@H](O)[C@H](O)[C@H]3O)CC[C@]3(C)C(=CCC4[C@@]5(C)CC[C@H](O[C@@H]6O[C@H](C(=O)O)[C@@H](O)[C@H](O)[C@H]6O)C(C)(C)C5CC[C@]43C)C2C1` (some centres undefined), the activation in test [1] was -0.893%. For the same compound, the Potency entry in test [2] and in test [3] was “inactive” in each case.

As to `c1ccc(-c2cnn3cc(-c4ccc(OCCN5CCOCC5)cc4)cnc23)cc1`, the activation in test [1] was -17%. Moreover, the Potency result in test [2] and in test [3] was “inactive” throughout.

Consider `COc1c(C)c2c(c(O)c1C/C=C(\C)CC/C=C(\C)CCC(=O)O)C(=O)OC2`, for which the activation in test [1] is 6.11%. Further, the Potency entry in test [2] and in test [3] was “inactive” each time.

For the compound `COc1ccc2c3c1O[C@H]1C[C@@H](O)C=C[C@@]31CCN(C)C2`, the activation in test [1] is 27.7%. Also, the Potency entry in test [2] and in test [3] was “inactive” in each case.

In the case of `CC1CC(=O)C2=C(O1)OC1(C)CCC3C(C)(C)C4OC4C(=O)C3(C)C1C2` (centres undefined), the activation in test [1] was 16.1%. Further, the Potency entry in test [2] and in test [3] was “inactive” throughout.

Consider `O=C(c1ccccn1)N(Cc1cccs1)C1(C(=O)NC2CCCCC2)CCCCC1`, for which the activation in test [1] is -1.67%. Further, the Potency entry in test [2] and in test [3] was “inactive” in each case.

Turning to `C=C1C[C@]23C[C@H]1CC[C@H]2[C@@]1(C)CCC[C@@]2(C)C(=O)O[C@@H]([C@@H]3O)[C@@H]12`, the activation in test [1] is 12.2%. Besides, the Potency entry in test [2] and in test [3] was “inactive” in each case.

For the compound `C/C(=C\C(=O)C[C@@]12C(=O)O[C@]3(C)CC[C@H]1C[C@H]23)C(N)=O`, the activation in test [1] was 9.92%. Further, the Potency result in test [2] and in test [3] was “inactive” in each case.
